ALDH1A1 block: qHTS Assay for Inhibitors of Aldehyde Dehydrogenase 1 (ALDH1A1). Aldehyde dehydrogenase 1A1 (Homo sapiens), P00352. Purified ALDH1A1, NADH fluorescence, propionaldehyde substrate. Potency, µM (titrated, usually from 75.3 µM), inactives show top-dose activity, negative = inhibition, most hits filed as inhibitors. 7.3% of 220,000 active; active = well fitted inhibition curve with a large enough effect, not every such curve was filed as active; inconclusive = small, poorly fitted or top-dose-only effect, or another doubt; inactive = no such curve, though single readings can be large or run the other way;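 also: plate controls were no enzyme wells and a reference inhibitor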
Target sequence (P00352 whole entry, looked up): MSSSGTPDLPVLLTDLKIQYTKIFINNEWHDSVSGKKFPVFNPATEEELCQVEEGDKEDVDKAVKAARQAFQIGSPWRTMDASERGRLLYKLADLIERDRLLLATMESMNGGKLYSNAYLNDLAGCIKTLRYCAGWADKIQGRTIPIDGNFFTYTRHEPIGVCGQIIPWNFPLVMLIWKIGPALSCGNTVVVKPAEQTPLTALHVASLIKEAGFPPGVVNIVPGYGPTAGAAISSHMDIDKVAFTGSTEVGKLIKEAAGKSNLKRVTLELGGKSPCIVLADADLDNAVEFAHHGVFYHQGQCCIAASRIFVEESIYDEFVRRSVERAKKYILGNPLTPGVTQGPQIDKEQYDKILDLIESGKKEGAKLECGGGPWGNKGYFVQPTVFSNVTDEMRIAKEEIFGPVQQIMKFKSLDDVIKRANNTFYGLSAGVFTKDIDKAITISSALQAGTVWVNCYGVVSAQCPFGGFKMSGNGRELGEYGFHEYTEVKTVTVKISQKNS
NPSR antagonist: qHTS Assay for Antagonists of the Neuropeptide S Receptor: cAMP Signal Transduction; 1% of 220,000 active; AID 1461, 2008; Q6W5P4; CHO-NPSR cells, cAMP TR-FRET, antagonist mode; Potency, µM (top dose mostly 38.3 µM), for inactives: at the top dose activity change, negative = inhibition, most hits filed as inhibitors; also: nearly all actives have a fitted effect of over 50% in size
Tau fluor counter: Counterscreen qHTS for Inhibitors of Tau Fibril Formation, Fluorescence Polarization | tau K18 P301L Alexa594 fluorescence, heparin fibrillization | Potency, µM (doses to about 57.7 µM), without a hit: top-dose activity change, negative = decrease | 0.93% of 280,000 active | AID 1463, 2008; also: nearly all actives have a fitted effect of over 55% in size
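Human tau K18 P301L (15 uM unlabeled, 0.24 uM Alexa 594-labeled) in 100 mM sodium acetate pH 7 with 20 uM heparin, 6 hr at 37 C. ThT 30 uM added, 1 hr ambient; Alexa 594 FP and total fluorescence read at 555/632 nm.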
Tau fibril ThT: qHTS for Inhibitors of Tau Fibril Formation, Thioflavin T Binding. Potency, µM (highest dose often 57.4 µM), inactives show top-dose activity, negative = inhibition, usual class: inhibitors. recombinant tau K18 P301L (four-repeat tau fragment), heparin-induced fibrillization, ThT fluorescence. AID 1460, 2008. 2.1% of 270,000 active. Microtubule-associated protein tau (Homo sapiens), P10636; also: nearly all actives have a fitted effect of over 55% in size
Target sequence (P10636 561-689 P618L limits assumed): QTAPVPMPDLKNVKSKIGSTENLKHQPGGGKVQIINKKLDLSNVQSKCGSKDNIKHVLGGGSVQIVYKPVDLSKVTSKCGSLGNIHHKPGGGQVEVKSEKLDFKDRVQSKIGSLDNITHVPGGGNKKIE
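Recombinant human tau K18 fragment […] carrying P301L, 15 uM unlabeled plus 0.24 uM Alexa 594-labeled, was fibrillized with 20 uM heparin in 100 mM sodium acetate pH 7 for 6 hr at 37 C; 30 uM ThT fluorescence read after 1 hr.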
HPGD block: qHTS Assay for Inhibitors of HPGD (15-Hydroxyprostaglandin Dehydrogenase); Potency, µM, for inactives: top-dose activity change, negative = inhibition, most hits filed as inhibitors; 15-hydroxyprostaglandin dehydrogenase [NAD(+)] (Homo sapiens), P15428; 4.3% of 150,000 active; AID 894, 2007; purified HPGD, NADH fluorescence kinetic, PGE2 substrate; active = well fitted inhibition curve with a large enough effect, not every such curve was filed as active; inconclusive = small, poorly fitted or top-dose-only effect, or another doubt; inactive = no such curve, though single readings can be large or run the other way
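20 nM HPGD preincubated 15 min at room temperature with compound in 50 mM Tris-HCl pH 8, 0.01% Tween 20. Started with 1 mM NAD+ and 30 uM prostaglandin E2; NADH fluorescence (360/450 nm) read 5 times over 30-s intervals, last minus first.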
Tau FP inhib: qHTS for Inhibitors of Tau Fibril Formation, Fluorescence Polarization; 0.39% of 280,000 active; Potency, µM (series often up to 57.7 µM), without a hit: at the top dose activity, negative = inhibition, usual class: inhibitors; K18 P301L tau heparin fibrillization, Alexa594 FP, 6 h; Microtubule-associated protein tau (Homo sapiens), P10636; also: nearly all actives have a fitted effect of over 55% in size
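Quantitative HTS format: compounds meet 15 uM recombinant K18 P301L tau and Alexa 594-tau tracer in 100 mM sodium acetate pH 7; 20 uM heparin triggers fibrillization at 37 C over 6 hr; FP gives the signal.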
An asterisk follows results filed as active; [ ] = dose if it differs, or a comment. Shown are actives, neighbours in structure and some others; about 9.5% of the full set was active somewhere. Unless noted, calls follow the shape of the dose curve; as a rule, active = well fitted curve in the direction sought with a large enough effect; inconclusive = small, poorly fitted or top-dose-only effect, or another doubt; inactive = no such curve, though single readings can be large; an effect the other way counts as inactive or inconclusive. Unless noted, % is scaled to controls: 0 for no effect and ±100 for the full control effect; potency is read from the fitted curve at half-maximal effect.

`O=C(c1ccco1)N1CCN(C(c2cccs2)c2nnnn2C2CCCCC2)CC1` (stereo not drawn) gave ALDH1A1 block 18µM*, NPSR antagonist -16%[46.1 µM], Tau fluor counter 1%, Tau fibril ThT 2%, HPGD block 3% and Tau FP inhib 2%.
CSCC(=O)N1CCCC(CNC(=O)c2ccc(-c3ccccc3)cc2)C1 (stereo not drawn) was read as ALDH1A1 block 4µM*, NPSR antagonist 30%, Tau fluor counter 3%, Tau fibril ThT 2% and Tau FP inhib 9%.
For CN(C)c1ccc(C(=O)OCC(=O)NCCC2=CCCCC2)cc1 the results were ALDH1A1 block 35µM*, NPSR antagonist -13%, Tau fluor counter -17%, Tau fibril ThT inconclusive and Tau FP inhib 9%.
For COCCNC(=O)c1onc(CSc2ccc(C(C)C)cc2)c1C(=O)O the results were ALDH1A1 block 0%, NPSR antagonist -9%[46.1 µM], Tau fluor counter -2%, Tau fibril ThT -3%, HPGD block 16µM* and Tau FP inhib -4%.
`O=C(c1ccc(CNc2c(N3CCCC3)c(=O)c2=O)cc1)N1CCc2ccccc2C1` gave ALDH1A1 block 10%, NPSR antagonist -21%[46.1 µM], Tau fluor counter 2%, Tau fibril ThT -3%, HPGD block 3.5µM* and Tau FP inhib 8%.
`CCCCCOc1ccc(Cn2c(=O)oc3ccc(C)cc32)cc1OC` gave Tau fluor counter -15%, Tau fibril ThT -5% and Tau FP inhib -1%.
Screening FC(F)(F)c1ccccc1NC(=S)N1CCCC1 returned ALDH1A1 block 1%, NPSR antagonist -11%, Tau fluor counter 9%, Tau fibril ThT 4% and Tau FP inhib 3%.
For CCN(CC)C(=S)SCC(=O)Nc1ccc(F)cc1 the results were ALDH1A1 block inconclusive, NPSR antagonist -8%[46.1 µM], Tau fluor counter -4%, Tau fibril ThT 0%, HPGD block 18µM* and Tau FP inhib -7%.
`CCCS(=O)(=O)N1CCN(Cc2ccccc2C(F)(F)F)CC1` gave ALDH1A1 block inconclusive, NPSR antagonist 2%[46.1 µM], Tau fluor counter 2%, Tau fibril ThT 2%, HPGD block -7% and Tau FP inhib 2%.
O=S(=O)(O)c1cccc(N=Nc2c(O)ccc3ccccc23)c1 was read as NPSR antagonist -2%, Tau fluor counter -23% and Tau FP inhib inconclusive.
Screening Cc1ccc2c(CC(=O)Nc3ccc(S(=O)(=O)N4CCC(C)CC4)cc3)coc2c1 returned Tau fluor counter inconclusive, Tau fibril ThT 8% and Tau FP inhib 10µM*.
For Cc1ccc(-c2nnc(SCC(=O)NC(C)(C)C)nc2-c2ccc(C)cc2)cc1 the results were Tau fluor counter -6%, Tau fibril ThT 0% and Tau FP inhib 3%.
N#Cc1ccc(-c2ccc(F)cc2)nc1SCC(=O)Nc1sc2c(c1C#N)CCC2 was read as ALDH1A1 block 25µM*, NPSR antagonist inconclusive, Tau fluor counter -26%, Tau fibril ThT -16%, HPGD block inconclusive and Tau FP inhib 11%.
COc1cccc(NS(=O)(=O)c2ccc3c(c2)C2C=CCC2C(c2ccc(C(=O)O)cc2)N3)c1 (stereo not drawn) was read as ALDH1A1 block 20µM*, NPSR antagonist -27%, Tau fluor counter 13µM*[quencher], Tau fibril ThT 14µM*, HPGD block -28% and Tau FP inhib inconclusive.
`CCCNC(=O)N1N=C(c2ccc(N)cc2)c2cc3c(cc2[C@H]1C)OCO3` gave ALDH1A1 block inconclusive, Tau fluor counter inconclusive, Tau fibril ThT -11%, HPGD block -28% and Tau FP inhib 7%.
`N#Cc1c(-c2ccco2)c2c([nH]c1=S)CCCC2` gave ALDH1A1 block 20µM*, NPSR antagonist 1%[46.1 µM], Tau fluor counter -21%, Tau fibril ThT inconclusive, HPGD block 16µM* and Tau FP inhib inconclusive.
Screening CC1CCC/C(=N\NC(=O)c2ccncc2)C1 (stereo not drawn) returned ALDH1A1 block -3%, NPSR antagonist 4%, Tau fluor counter 9%, Tau fibril ThT 4%, HPGD block 0% and Tau FP inhib -2%.
Cc1cccc(NC(=O)c2nc[nH]c2C(=O)N[C@@H](C)C(=O)OCc2ccccc2)c1 was read as NPSR antagonist -14%, Tau fluor counter inconclusive, Tau fibril ThT 0% and Tau FP inhib 14µM*.
For O=C(O)c1cc(Br)ccc1NN=C1CCCCC1 the results were ALDH1A1 block inconclusive, NPSR antagonist 3%, Tau fluor counter -22%, Tau fibril ThT 20µM*, HPGD block 25µM* and Tau FP inhib -14%.
`CCn1c(CNC(=O)Cc2ccc(OC)cc2)nnc1SCC(=O)c1ccccc1` gave ALDH1A1 block 2.8µM*, NPSR antagonist -3%, Tau fluor counter 1%, Tau fibril ThT inconclusive and Tau FP inhib -12%.
`O=C(CS(=O)CC(=O)N(CC(=O)NC1CCCC1)C1CCCC1)Nc1ccc(F)cc1` (stereo not drawn) gave ALDH1A1 block 3%, NPSR antagonist -1%[46.1 µM], Tau fluor counter -1%, Tau fibril ThT 1%, HPGD block -7% and Tau FP inhib -4%.
`O=C(NC1CCCCC1)C(c1ccc2ncccc2c1)N(Cc1ccc2c(c1)OCO2)C(=O)c1ccc2c(c1)OCCO2` (stereo not drawn) gave ALDH1A1 block 28µM*, NPSR antagonist -8%, Tau fluor counter 1%, Tau fibril ThT -5%, HPGD block -14% and Tau FP inhib 2%.
O=C(Nc1ccc(F)c(Cl)c1)C1CCN(c2ncccn2)CC1 was read as Tau fluor counter -3%, Tau fibril ThT 5% and Tau FP inhib -4%.
`CCC(NC(=O)NCc1cccnc1)(C(F)(F)F)C(F)(F)F` gave ALDH1A1 block 15%, NPSR antagonist -1%[46.1 µM], Tau fluor counter -4%, Tau fibril ThT 1%, HPGD block -3% and Tau FP inhib -7%.
Screening CCOc1ccc(-c2[nH]ncc2Oc2ccccc2OC)c(O)c1 returned ALDH1A1 block -4%, NPSR antagonist -20%[46.1 µM], Tau fluor counter 14µM*[quencher], Tau fibril ThT inconclusive, HPGD block -18% and Tau FP inhib 1%.

Screening data deposited in PubChem BioAssay by National Center for Advancing Translational Sciences (NCATS).
